sEH inhibitor: blocks human soluble epoxide hydrolase activity. AID 707. recombinant human sEH enzymatic activity assay. inhibition, % at 2 µM. P34913. 91,000 tested, 0.34% active; in the data active = inhibition above about 80%
Target sequence (P34913 whole entry, looked up): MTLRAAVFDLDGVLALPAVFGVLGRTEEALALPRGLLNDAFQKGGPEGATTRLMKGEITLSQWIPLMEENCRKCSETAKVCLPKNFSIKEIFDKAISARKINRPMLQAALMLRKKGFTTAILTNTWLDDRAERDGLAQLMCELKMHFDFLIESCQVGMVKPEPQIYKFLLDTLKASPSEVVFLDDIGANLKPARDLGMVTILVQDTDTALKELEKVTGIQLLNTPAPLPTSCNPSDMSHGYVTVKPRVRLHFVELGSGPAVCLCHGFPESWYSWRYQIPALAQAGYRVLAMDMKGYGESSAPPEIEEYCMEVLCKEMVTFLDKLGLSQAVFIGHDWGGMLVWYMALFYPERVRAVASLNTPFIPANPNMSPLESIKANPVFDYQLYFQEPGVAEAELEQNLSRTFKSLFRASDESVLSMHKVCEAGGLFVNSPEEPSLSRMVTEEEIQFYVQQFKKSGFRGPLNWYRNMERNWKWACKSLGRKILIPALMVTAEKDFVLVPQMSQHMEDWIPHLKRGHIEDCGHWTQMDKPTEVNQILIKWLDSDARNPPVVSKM
CYP2C19 inhib: human CYP2C19 inhibition | CYP2C19 Supersomes, luciferin-H EGE luminescence, 30 min | inhibition, % at 5 µM | 96,000 tested, 21% active;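 active = CYP2C19 inhibition above a set limit at 5 µM in the primary screen, cut at about 50% in these data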
CYP2C9 activ: activators of human CYP2C9; recombinant CYP2C9, luciferin-H conversion, luminescence; stronger effect = higher value; factor 1 = untreated enzyme, 0 = blocked; activation factor at 5 µM; 96,000 tested, 1.4% active;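 active = activation factor of 2 or more for CYP2C9 at a 5 µM dose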
sEH activator: activators of human soluble epoxide hydrolase; AID 717; purified human sEH enzymatic activity, activator screen; 91,000 tested, 0.04% active; P34913; activation, % at 2 µM; in the data active = activation above about 37%
CYP2C9 inh: blocks human cytochrome P450 2C9; 96,000 tested, 20% active; inhibition, % at 5 µM; P11712; CYP2C9 Supersomes, luciferin-H conversion, luminescence;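 active = blocking of liver enzyme CYP2C9 beyond about 50% at 5 µM, limit read from the data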
CYP2C19 act: activators of human cytochrome P450 2C19; 96,000 tested, under 10 active; recombinant CYP2C19, luciferin-H EGE luminescence; stronger effect = higher value; 0 = fully inhibited enzyme, 1 = untreated enzyme; P33261; activation factor at 5 µM;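 active = activation factor of at least 2 at 5 µM in the primary screen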
Of the large screens only hits and unclear results are named; the others gave an inactive call. A selection: hits, their analogues and other compounds. The true share with any hit is near 27%.

CCCCn1c(SCC(=O)O)nc2ccccc21	none
COc1nnc(-c2ccc(N3CCOCC3)c(NC(=O)c3ccco3)c2)c2ccccc12	CYP2C9 inh 65.3
O=c1ccn(CCOc2ccc(Cl)cc2)c(=O)[nH]1	CYP2C19 inhib 59.4
O=C(CCn1c(SCC(=O)NCc2ccco2)nc2ccccc2c1=O)NCCc1ccccc1	CYP2C19 inhib 77, CYP2C9 inh 85
CC(=O)c1c(C)[nH]c(C(=O)N2CCCCCC2)c1C	none
COc1ccc(N(CC(=O)Nc2ccc(C)c(C)c2)S(=O)(=O)c2c(C)n[nH]c2C)cc1	CYP2C19 inhib 82.3, CYP2C9 inh 72.0 (no result: sEH inhibitor, sEH activator)
COc1cc(C2C3C(=O)N(c4ccc(F)cc4)C(=O)C3ON2c2ccccc2)ccc1O (stereo not drawn)	CYP2C9 inh 53 (no result: sEH inhibitor, sEH activator)
Cn1cc(CC(=O)Nc2cccc(C#N)c2)c2ccccc21	CYP2C9 activ 3.1
COCc1[nH]nc2c1C(c1c(F)cccc1Cl)C(C#N)=C(N)O2 (stereo not drawn)	CYP2C19 inhib 57.6
O=C(CN1C(=O)c2ccccc2C1=O)Nc1ccc2c(c1)OCO2	none
Fc1ccccc1/C=C1\CCCC2=C1Nc1nnnn1C2c1ccccc1F (stereo not drawn)	none
CCCCC(=O)Nc1ccc(NC(=O)c2ccccc2OC)cn1	CYP2C19 inhib 78, CYP2C9 activ 3.5
COC(=O)CSc1ncccc1-c1nc2ccccc2[nH]1	CYP2C19 inhib 59
O=c1c(C(c2nnnn2C2CCCCC2)N2CCCCC2)coc2ccc(Cl)cc12 (stereo not drawn)	CYP2C19 inhib 51.7 (no result: sEH inhibitor, sEH activator)
Cc1cccc(N(CC(=O)NC2CCCCC2)C(=O)c2c(C)noc2C)c1	none
Cc1ccc(NC(=S)NCc2cccs2)c(C)c1	CYP2C19 inhib 73
CC(=O)C(Cc1cnc(Cl)s1)(Cc1cnc(Cl)s1)C(C)=O	CYP2C19 inhib 69
CC(C)c1ccc(OCC(=O)NCc2ccco2)cc1	CYP2C19 inhib 90, CYP2C9 inh 74
Brc1ccc(Oc2nnnn2-c2ccccc2)cc1	CYP2C19 inhib 100.3, CYP2C9 inh 81.0 (no result: sEH inhibitor, sEH activator)
N#CC(=C1CCCC1)c1nc(-c2ccccc2)cs1	none
CCOc1cc(-c2nc(-c3ccncc3)no2)cc(OCC)c1OCC	CYP2C19 inhib 61, CYP2C9 inh 77
COc1ccc(Cl)cc1N(CC(=O)Nc1ccc2c(c1)OCCO2)S(C)(=O)=O	CYP2C19 inhib 76.2, CYP2C9 inh 69.0
CCn1c(N)c(C(=O)Nc2ccccc2C(=O)OC)sc1=S	none
C=CCC(NC(C)c1ccccc1)c1ccco1 (stereo not drawn)	none
Cc1cc(NC(=O)CN2C(=O)NC(C)(c3ccccc3)C2=O)no1 (stereo not drawn)	none
CCc1ccc2oc(=O)cc(CN3CCN(CCO)CC3)c2c1	none
COc1ccc(CC(=O)N2CCN(c3ccc(C4=NNC(=O)CC4C)cc3)CC2)cc1 (stereo not drawn)	none
O=C(Nc1ccc(Br)cc1)C1CC=CCC1C(=O)OCC1CCCO1 (stereo not drawn)	CYP2C19 inhib 51
COC(=O)C1(Cc2ccccc2)NC(c2ccccc2C)C2C(=O)N(c3ccc4c(c3)OCO4)C(=O)C21 (stereo not drawn)	none (no result: CYP2C19 inhib, CYP2C9 activ, CYP2C9 inh, CYP2C19 act)
CCN1CCCC1CNCc1ccc(Cl)cc1Cl (stereo not drawn)	none (no result: sEH inhibitor, sEH activator)
C=CCn1c(Cc2csc(N)n2)nnc1SCC(=O)Nc1ccc(C(=O)OCC)cc1	none
O=C(CNC1=NCCC1)c1ccc2c(c1)OCCO2	none
O=C(c1ccccc1)N1CCC(O)(c2ccc3c(c2)OCO3)CC1	none (no result: CYP2C19 inhib, CYP2C9 activ, CYP2C9 inh, CYP2C19 act)
CCN(CC)C(=O)CSc1nnc(CNc2ccc(F)cc2)n1-c1ccccc1	none (no result: CYP2C19 inhib, CYP2C9 activ, CYP2C9 inh, CYP2C19 act)
Cc1nc(SC(C(=O)c2ccccc2)c2ccccc2)n[nH]1 (stereo not drawn)	CYP2C19 inhib 78.1
Cc1cccc(Oc2ncnc3oc(-c4ccccc4)cc23)c1C	CYP2C9 inh 54
CCOC(=O)N1CCC(NC(=O)c2cccc3c2C(=O)N(c2ccc(OC)cc2)C3)CC1	CYP2C19 inhib 96.6, CYP2C9 inh 98.3
Cn1cnc2cc(NS(=O)(=O)c3ccc(Br)cc3)ccc21	CYP2C19 inhib 93, CYP2C9 inh 69
Cc1cccc(NC(=S)NN2CCN(C)CC2)c1	none
COc1ccc(COC(=O)C2=C(C)NC(=O)NC2c2ccc(O)c(OC)c2)cc1 (stereo not drawn)	CYP2C19 inhib 70, CYP2C9 inh 62 (no result: sEH inhibitor, sEH activator)
COc1cccc(C(C)NC(=O)Nc2cccc(C(F)(F)F)c2)c1 (stereo not drawn)	CYP2C19 inhib 67.3
COC(=O)CN1C(=S)N(Cc2ccccc2)C(=O)C1CC(=O)Nc1ccc(Br)cc1 (stereo not drawn)	none
CCCCCC/C(=N/O)c1ccccn1	none
CC1=CCC2C(=O)N(c3nc(C)cc(C)n3)C(=O)C2C1 (stereo not drawn)	none
CNC(=O)c1[nH]cnc1C(=O)Nc1ccccc1OC	none (no result: CYP2C19 inhib, CYP2C9 activ, CYP2C9 inh, CYP2C19 act)
O=C(COc1ccc(Cl)cc1Cl)N1CCCCCC1	none (no result: sEH inhibitor, sEH activator)
O=c1cc(NC2CCCCCC2)[nH]c(=O)[nH]1	none
COc1ccc(C)cc1NC(=O)CN1CCN(S(=O)(=O)c2ccc(C(C)C)cc2)CC1	CYP2C19 inhib 86, CYP2C9 inh 88
Cc1ccccc1Cn1ccc(NC(=O)c2cc3nc(-c4ccco4)cc(C(F)(F)F)n3n2)n1	CYP2C19 inhib 50, CYP2C9 inh 58
COc1ccccc1NCC(O)Cn1c2ccccc2c2ccccc21 (stereo not drawn)	CYP2C19 inhib 68.6, CYP2C9 inh 76.8
COc1cccc(OC)c1C(=O)N1CCN(Cc2ccccc2C(F)(F)F)CC1	CYP2C19 inhib 93.5, CYP2C9 inh 90.9
Cc1cc2ccccc2n1CCNC(=O)c1cccs1	CYP2C19 inhib 53
CCCCn1cnc2c(cnn2-c2ccc(Cl)cc2)c1=O	none (no result: CYP2C19 inhib, CYP2C9 activ, CYP2C9 inh, CYP2C19 act)
C/C(=C\c1ccccc1)C(=O)NC1CCSC1=O (stereo not drawn)	none
C=CCOc1nc2c(c(=O)n(Cc3ccc(Cl)cc3)c(=O)n2C)n1C	none (no result: sEH inhibitor, sEH activator)
COc1ccc(C(=O)Nc2cc3c(cc2C#N)OCO3)cc1S(=O)(=O)NCc1ccco1	none
Cc1[nH]nc2cn[nH]c12	none
Cc1nc(N2CCOCC2)c2cc(-c3ccccc3)sc2n1	none (no result: sEH inhibitor, sEH activator)
COc1ccccc1N(CC(=O)Nc1ccc2c(c1)OCCO2)S(C)(=O)=O	none
COc1ccc(C(=O)NCC(=O)OCC(=O)N2CC(C)CC(C)C2)cc1 (stereo not drawn)	CYP2C9 inh 66
C(=N\n1cnnc1)/c1ccc(N2CCOCC2)s1	CYP2C19 inhib 60 (no result: sEH inhibitor, sEH activator)
CN(CCNC(=O)c1cn(C)c2ccc(S(=O)(=O)N3CCCC3)cc2c1=O)CCc1ccccc1	none (no result: sEH inhibitor, sEH activator)
O=C(NCCN1CCN(c2ccccc2F)CC1)C1CCCN(S(=O)(=O)c2cnc[nH]2)C1 (stereo not drawn)	none
CCC1(C)Cc2ccccc2-c2nc(NCCO)n(-c3ccccc3)c(=O)c21 (stereo not drawn)	none (no result: CYP2C19 inhib, CYP2C9 activ, CYP2C9 inh, CYP2C19 act)
CCc1nnc(NC(=O)C(C)Sc2ccccc2)s1 (stereo not drawn)	CYP2C19 inhib 83, CYP2C9 inh 74
CCc1cccc(NC(=O)Cc2cn(C)c3ccccc23)c1	CYP2C9 activ 2.8
O=C(Cc1cccc2ccccc12)N/N=C/c1ccc(Sc2cccc3cccnc23)o1	CYP2C19 inhib 53, CYP2C9 inh 82
COc1cccc(/C(O)=C2/C(=O)C(=O)N(CCCN(C)C)C2c2cccc(Cl)c2)c1 (stereo not drawn)	none (no result: sEH inhibitor, sEH activator)
Cc1[nH]c(=O)[nH]c(=O)c1S(=O)(=O)N1CCN(c2cccc(Cl)c2)CC1	none
